# The list is not random: actives were taken first. Their share in the collection is about 2.7%.
# KDM5B inh: KDM5B demethylase inhibition; Potency, µM (highest dose often 57.7 µM), hits mostly inhibitors; 2.6% of 220,000 active; KDM5B demethylase, FDH-coupled NADH fluorescence (FDH is formaldehyde dehydrogenase); AID 1347165; Q9UGL1; active = well fitted inhibition curve with a large enough effect; inconclusive = small, poorly fitted or top-dose-only effect; inactive = no such curve, though single readings can be large or run the other way; also: nearly all actives have a fitted effect of over 70% in size
#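 KDM5BΔAP (200 nM final) in 50 mM HEPES pH 7.5, 0.01% Tween-20 was preincubated 10 min at RT with compound over a concentration range. Substrate mix (H3K4me3 12.5 µM, α-KG 25 µM, Fe²⁺, ascorbate, NAD⁺, FDH) was added, and NADH fluorescence change over 30 min gave dose-response curves.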
# IP6K1 inh: inhibitors of human IP6K1; Q92551; IP6K1 kinase, ADP-Glo luminescence, 2 h; hits give low values; activity change, % (series mostly up to about 58 µM); 0.81% of 140,000 active; in the data active = activity change below about -25%
# Target sequence (Q92551 whole entry, looked up): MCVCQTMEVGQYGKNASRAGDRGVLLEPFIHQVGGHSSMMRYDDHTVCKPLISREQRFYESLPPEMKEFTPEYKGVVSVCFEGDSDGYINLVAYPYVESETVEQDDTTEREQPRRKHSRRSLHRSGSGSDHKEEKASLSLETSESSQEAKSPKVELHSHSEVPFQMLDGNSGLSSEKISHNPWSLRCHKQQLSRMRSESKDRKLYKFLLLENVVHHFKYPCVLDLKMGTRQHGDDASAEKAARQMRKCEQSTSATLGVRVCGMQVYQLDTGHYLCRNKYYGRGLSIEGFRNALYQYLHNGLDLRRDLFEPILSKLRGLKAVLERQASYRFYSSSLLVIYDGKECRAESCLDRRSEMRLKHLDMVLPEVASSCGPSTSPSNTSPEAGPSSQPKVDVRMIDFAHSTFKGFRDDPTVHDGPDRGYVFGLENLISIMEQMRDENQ
#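 ADP-Glo luminescence measures ADP made by human IP6K1 during a 2 h RT reaction with ATP/IP6 (mix at 1.3 mM/130 uM); top library doses 57.5 and 19.1 uM final.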
# Numbers stand for hits; n = inactive; u = inconclusive; x = not tested or not shown.
SMILES,KDM5B inh,IP6K1 inh
O=c1cc(-c2cccnc2)oc2c(NCc3ccc(F)cc3)nccc12,n,n
CN1CCN(C(=O)c2ccc(-c3ccc(N4CCCCC4)nc3)cc2)CC1,u,n
CN(C)c1cccc(-c2nc(N3CCOCC3)cc3c2CN(Cc2cnn(C)c2)C3=O)c1,n,n
CNC(=O)c1cnn2c1CN(C(=O)c1ccccc1)CC2,n,n
O=C(NC1CCCCC1)O[C@@H]1CO[C@H]2[C@@H]1OC[C@@H]2Nc1nccc(-c2cccs2)n1,32µM,n
CC(C)(C)CC(=O)C(C#N)C(=O)Nc1ccccc1Cl (stereo unspecified),n,x
COCCN1CCCN(C(=O)c2cc(-c3ccc(F)cc3)n[nH]2)CC1,n,x
Cc1c(Cl)cccc1Nc1ncncc1-c1nc(-c2ccccc2)no1,n,n
CC1(COCC2CC2)COc2ccc(C(=O)Nc3cccnc3)cc2N1 (stereo unspecified),u,n
Cc1cn2nc(C(=O)Nc3ccccc3F)cc2c(N(C)Cc2ccccc2)n1,22µM,n
O=C1NCCCCCCN(Cc2ccc(F)c(F)c2)[C@H]2CCC[C@@H]12,13µM,n
COc1ccc(N2CC(c3noc(-c4cc(C)cc(C)c4)n3)CC2=O)cc1 (stereo unspecified),n,n
Cc1n[nH]c(C)c1C(NC(=O)c1c(C)c2cccc(C)c2n1C)C(=O)O (stereo unspecified),n,n
O=C(NC1CCN(c2cc(-c3cccs3)[nH]n2)C1)c1cccc(OC(F)(F)F)c1 (stereo unspecified),5.01µM,n
COc1cc2c(cc1OC)C(C[C@H]1CN(C(=O)N3CCOCC3)CC[C@H]1CC(=O)O)=NCC2,n,n
Cc1ccc(C(=O)NCc2nnc3cc(-c4nc(C(C)C)no4)ccn23)cc1,10µM,n
c1c[nH]c(-c2nc3ccncc3[nH]2)c1,32µM,n
O=C(Nc1ccc(N2CCOCC2)cc1)C1(CCO)CCN(c2ncccn2)C1 (stereo unspecified),22µM,n
CCn1ccc(C(=O)N2CCc3nc(NC)nc(C(=O)N4CCCC4)c3C2)n1,18µM,n
Cc1cn2nc(C(=O)NCc3ccncc3)cc2c(N2CCSCC2)n1,n,n
COCCN1CCC2(C1)CN(C)c1ccc(C(=O)Nc3ccccc3)cc12 (stereo unspecified),25µM,n
Cc1ccc(NC(=O)CSc2nc3ccncc3[nH]2)cc1F,n,x
COCC1CN(C2CCC2)CC12CCN(C(=O)COc1ccc(F)cc1)CC2 (stereo unspecified),10µM,n
Cc1cc(C(=O)NC(C)c2ccccc2Br)c(C)[nH]1 (stereo unspecified),n,x
O=C(Nc1ccc2c(N3CCOCC3)ncnc2c1)c1cccc(Br)c1,u,n
SMILES,KDM5B inh,IP6K1 inh
COCc1cccc(-c2ccc3ncn(-c4ccc(F)cc4F)c(=O)c3n2)c1,31.6µM,n
O=C1NCC2(CCCN(C(=O)c3cnc4c(O)cccn4c3=O)C2)O1 (stereo unspecified),31.6µM,n
O=C(NCc1ccc(Cl)nc1)c1cccn2nccc12,35µM,n
COc1ccccc1CC(=O)NCc1nnc2cc(-c3nc(C(C)C)no3)ccn12,u,n
Cc1cc(C)cc(-c2ccc(C=O)cc2)c1,31.6µM,n
CNC(=O)c1noc(CNC(=O)C(c2cccc(F)c2)N(C)C)n1 (stereo unspecified),n,n
COc1ccc2c3c1CN(C(=O)NCc1ccccc1)CC3=CC(C)(C)CO2,x,n
Cc1cc(C)c(CNC(=O)c2cc(-c3ccnn3C)cc3c2OCCN3C(C)C)c(=O)[nH]1,35µM,n
Fc1ccc(Cc2nc3nccc(-c4ccc5c(c4)OCCCO5)n3n2)cc1,u,n
Cc1ccc(-c2ccc3nnc(CNC(=O)c4ccoc4)n3n2)cc1C,16µM,n
NS(=O)(=O)c1ccc(N2N=C(c3ccccc3)CCC2=O)cc1,n,x
CN(CC(=O)NCC(F)(F)F)Cc1ccccc1,n,x
O=C1CCN(Cc2ccncc2)CCCC(C(=O)N2CCN(c3ccccn3)CC2)CCN1 (stereo unspecified),u,n
CCCCN(Cc1ccco1)C(=O)Cn1ncc2c([nH]c3ccccc32)c1=O,u,n
O=C(Nc1cccc(F)c1)C1(CCO)CCN(c2ncccn2)C1 (stereo unspecified),28µM,n
Cc1nn(CC(=O)NCc2ccc(Cl)cc2)c(=O)c2cc3sccc3n12,n,n
COc1cccc(CN2CCCOCCNC(=O)[C@@H]3CCCC[C@@H]32)c1,n,n
O=C(Cc1ccc(F)cc1)NCCn1ccn2nc(-c3ccc(F)cc3)cc2c1=O,n,n
COC(=O)c1ccc([C@H]2Nc3ccc(S(=O)(=O)Nc4cccc(C)c4)cc3[C@H]3C=CC[C@H]32)cc1,u,n
COc1ccc(S(=O)(=O)N2CC[C@@H](CC(=O)O)[C@@H](CC3=NCCc4cc(OC)c(OC)cc43)C2)cc1,n,n
C#CC(C)(CC)NC(=O)Cc1ccccc1 (stereo unspecified),n,x
COc1ccccc1-c1nc2nccc(-c3ccsc3)n2n1,u,n
COc1ccc(-n2cc(-c3ccnc(N(C)Cc4cnccn4)n3)cn2)cc1,u,n
COc1ccccc1-c1nc(C(=O)N2CCN(c3ncccn3)CC2)n2ccncc12,u,n
Cc1ncc(-c2ccc(S(=O)(=O)Nc3cc(Cl)ccc3C)cc2)o1,n,x
SMILES,KDM5B inh,IP6K1 inh
COCc1nnc2n1CCC(NC(=O)c1n[nH]c3ccccc13)CC2 (stereo unspecified),28µM,n
CCc1noc(-c2ccn3c(CNC(=O)c4cc(Cl)ccc4F)nnc3c2)n1,u,n
Cc1ccc2c(C(=O)NCc3ccc(Cl)nc3)cnn2c1,40µM,n
O=C(NCc1cccc(C(F)(F)F)c1)c1ccc2nnc(C3CCCC3)n2c1,x,n
COc1ccc(-c2nc3cc(NC(=O)C(C)C)ccc3o2)cc1Cl,n,x
COc1ccc(OC)c(NC(=O)CC2=C3CCCCC3N(Cc3ccc(F)cc3)C2=O)c1 (stereo unspecified),x,n
O=Cc1ccc(-c2cccc(O)c2)cc1,12.6µM,n
CCOC(=O)[C@@H]1[C@@H](O)C(=O)N(Cc2ccccc2)C12CCN(C(=O)OCc1ccccc1)CC2,x,n
CC(=O)N1CCCC2(C1)Nc1cccnc1NC2=NCc1ccccc1 (stereo unspecified),u,n
O=C(c1ccsc1)N1CCCC2(C1)Nc1cccnc1NC2=NCc1ccccc1 (stereo unspecified),28µM,n
O=C(c1nc(-c2cccnc2)no1)N1CCN(c2ccccc2)CC1,n,x
Cc1noc2c(-c3cccnc3N(C)C)cc(-c3ccccc3)nc12,32µM,n
Cc1ccc(CN(C)C(=O)Cn2cnc3c2c(=O)n(C)c(=O)n3C)o1,n,x
CCCn1cc(-c2ccnc(NCc3c(F)ccc(C)c3F)n2)c(C)n1,u,n
O=C(NCc1ccccc1)C1(CCO)CCN(c2ncccn2)C1 (stereo unspecified),28µM,n
COc1ccc(/C=C/C(=O)NC2CCCC2)c(OC)c1,n,x

# Screening data: PubChem, National Center for Advancing Translational Sciences (NCATS)
